# Test results as given in PMC5700166.
# Positions count from the first letter of the chain named.
# Tests used:
# Assay in all cases: protein-binding microarray (PBM); PBM: ~300 nM protein, 6 mM HEPES pH 7.8, 80 mM KCl, 0.5 mM EDTA, 0.5 mM EGTA, 6% glycerol, 35 ng/ul poly-dIdC, 1% milk, 1 h, room temperature; Ap Aiptasia and Nv Nematostella (sea anemones) / Co Capsaspora / Aq Amphimedon (sponge) / Dm Drosophila / Hu human; RHD is the Rel homology domain; high values mean tight binding
# Conditions in all cases: dsDNA, one strand shown
# GST-Ap-NF-kB RHD = molecular target: T1, GST-Ap-NF-kB RHD (Exaiptasia pallida (Aiptasia), UniProt A0A913YAJ5 2-422)
# T1 sequence: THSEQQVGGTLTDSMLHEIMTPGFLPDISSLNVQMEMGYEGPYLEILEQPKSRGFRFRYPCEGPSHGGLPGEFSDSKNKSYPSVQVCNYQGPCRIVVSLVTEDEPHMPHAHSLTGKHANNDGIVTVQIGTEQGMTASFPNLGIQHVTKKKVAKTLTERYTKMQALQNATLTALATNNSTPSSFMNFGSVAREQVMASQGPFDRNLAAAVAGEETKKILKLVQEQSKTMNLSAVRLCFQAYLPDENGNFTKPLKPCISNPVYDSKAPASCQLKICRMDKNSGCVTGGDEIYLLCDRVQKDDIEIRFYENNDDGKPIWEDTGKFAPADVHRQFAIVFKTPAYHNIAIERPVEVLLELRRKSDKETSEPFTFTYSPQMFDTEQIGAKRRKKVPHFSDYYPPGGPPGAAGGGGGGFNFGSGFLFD
# [1] = molecular target: T2, GST-Nv-NF-kB (Cys allele) (Nematostella vectensis, UniProt E5G601 2-411)
# T2 sequence: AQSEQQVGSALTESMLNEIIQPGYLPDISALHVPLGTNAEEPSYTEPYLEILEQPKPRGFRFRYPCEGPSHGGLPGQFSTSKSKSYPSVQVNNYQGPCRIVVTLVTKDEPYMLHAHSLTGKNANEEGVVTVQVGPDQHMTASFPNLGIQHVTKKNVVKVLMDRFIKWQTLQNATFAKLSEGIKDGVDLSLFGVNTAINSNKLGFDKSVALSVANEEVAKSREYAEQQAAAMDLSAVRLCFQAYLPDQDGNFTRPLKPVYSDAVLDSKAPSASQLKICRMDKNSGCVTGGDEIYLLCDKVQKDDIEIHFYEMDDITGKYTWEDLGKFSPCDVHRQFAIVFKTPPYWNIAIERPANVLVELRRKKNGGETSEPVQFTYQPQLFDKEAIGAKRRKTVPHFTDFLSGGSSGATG
# [2] = molecular target: T3, GST-Nv-NF-kB (Ser allele) (Nematostella vectensis, UniProt A7UNT2 2-411)
# T3 sequence: T2 sequence with Q21R, C66S, S207N, E215Q, V217A, E225K, A268E, D399E
# GST-Co-NF-kB = molecular target: T4, GST-Co-NF-kB (Capsaspora owczarzaki, UniProt F1ARL5 200-546)
# T4 sequence: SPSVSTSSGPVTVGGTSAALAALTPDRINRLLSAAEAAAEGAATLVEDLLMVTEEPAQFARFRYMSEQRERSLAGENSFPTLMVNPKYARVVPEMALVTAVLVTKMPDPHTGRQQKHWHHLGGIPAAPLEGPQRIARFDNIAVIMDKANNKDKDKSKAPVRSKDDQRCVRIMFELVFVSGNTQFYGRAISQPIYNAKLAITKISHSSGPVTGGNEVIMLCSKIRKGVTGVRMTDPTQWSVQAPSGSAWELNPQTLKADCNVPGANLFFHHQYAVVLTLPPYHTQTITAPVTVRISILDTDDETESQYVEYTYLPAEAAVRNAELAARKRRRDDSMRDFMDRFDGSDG
# GST-Dm-Relish = molecular target: T5, GST-Dm-Relish (Drosophila melanogaster, UniProt Q94527 99-473)
# T5 sequence: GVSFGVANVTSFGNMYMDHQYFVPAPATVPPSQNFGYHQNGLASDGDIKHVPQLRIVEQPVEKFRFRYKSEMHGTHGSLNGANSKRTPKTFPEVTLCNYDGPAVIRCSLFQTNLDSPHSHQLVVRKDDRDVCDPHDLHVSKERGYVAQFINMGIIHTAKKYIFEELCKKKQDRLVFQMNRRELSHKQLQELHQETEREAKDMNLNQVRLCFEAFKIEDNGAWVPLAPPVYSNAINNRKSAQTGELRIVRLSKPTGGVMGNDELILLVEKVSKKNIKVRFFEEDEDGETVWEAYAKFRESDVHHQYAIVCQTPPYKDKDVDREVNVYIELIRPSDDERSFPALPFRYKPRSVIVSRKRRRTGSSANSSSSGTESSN
# GST-Aq-NF-kB = molecular target: T6, GST-Aq-NF-kB (Amphimedon queenslandica, UniProt A9Y5G7 2-389)
# T6 sequence: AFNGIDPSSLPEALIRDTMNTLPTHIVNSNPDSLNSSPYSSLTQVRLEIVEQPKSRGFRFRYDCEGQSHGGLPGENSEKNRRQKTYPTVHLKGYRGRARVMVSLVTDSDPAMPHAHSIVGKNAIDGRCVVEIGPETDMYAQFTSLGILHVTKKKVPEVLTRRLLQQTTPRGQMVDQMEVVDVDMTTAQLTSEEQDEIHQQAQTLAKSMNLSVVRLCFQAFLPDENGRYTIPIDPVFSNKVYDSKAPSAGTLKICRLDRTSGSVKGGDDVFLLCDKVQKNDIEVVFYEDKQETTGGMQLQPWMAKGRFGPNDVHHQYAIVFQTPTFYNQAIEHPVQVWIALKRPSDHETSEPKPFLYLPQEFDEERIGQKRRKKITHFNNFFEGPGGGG
# GST-Hu-p50 = GST-Hu-p50 (Homo sapiens, UniProt P19838 7-356)
# GST-Hu-p50, sequence (P19838 7-356): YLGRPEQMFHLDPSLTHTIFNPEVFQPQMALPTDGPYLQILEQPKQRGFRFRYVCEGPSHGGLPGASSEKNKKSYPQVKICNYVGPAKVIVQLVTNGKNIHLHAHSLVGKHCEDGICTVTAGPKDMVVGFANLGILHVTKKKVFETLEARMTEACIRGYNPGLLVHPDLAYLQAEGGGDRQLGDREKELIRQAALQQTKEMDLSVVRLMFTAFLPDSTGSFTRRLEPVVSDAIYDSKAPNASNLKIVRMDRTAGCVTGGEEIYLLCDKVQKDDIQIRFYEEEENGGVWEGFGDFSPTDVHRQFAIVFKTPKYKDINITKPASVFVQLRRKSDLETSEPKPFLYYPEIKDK
Sequence,binding signal (GST-Ap-NF-kB RHD),binding signal [1],binding signal [2],binding signal (GST-Co-NF-kB),binding signal (GST-Dm-Relish),binding signal (GST-Aq-NF-kB),binding signal (GST-Hu-p50)
CCGATTAACATCAGGGGGGTAACTGATGTTAATCGGGTCTTGATTCGCTTGACGCTGCTG,5.83 z-score,4.16 z-score,4.34 z-score,6.37 z-score,4.31 z-score,4.37 z-score,4.07 z-score
CCGATTAACATCAAGATTTTCCCTGATGTTAATCGGGTCTTGATTCGCTTGACGCTGCTG,4.58 z-score,6.22 z-score,7.42 z-score,5.04 z-score,1.5 z-score,5.78 z-score,4.29 z-score
CCGATTAACATCAGGGAAAGCCCTGATGTTAATCGGGTCTTGATTCGCTTGACGCTGCTG,6.37 z-score,8.76 z-score,4.62 z-score,1.84 z-score,7.96 z-score,8.88 z-score,4.93 z-score
CCGATTAACATCAACATTTCCCCTGATGTTAATCGGGTCTTGATTCGCTTGACGCTGCTG,6.31 z-score,8.45 z-score,11.6 z-score,8.45 z-score,3.46 z-score,5.86 z-score,6.35 z-score
CCGATTAACATCAAGGGGGATCCTGATGTTAATCGGGTCTTGATTCGCTTGACGCTGCTG,8.33 z-score,6.38 z-score,7.04 z-score,3.07 z-score,8.84 z-score,6.34 z-score,6.91 z-score
CCGATTAACATCAGATATTCCCATGATGTTAATCGGGTCTTGATTCGCTTGACGCTGCTG,3.86 z-score,3.21 z-score,3.17 z-score,2.8 z-score,1.78 z-score,2.67 z-score,1.97 z-score
CCGATTAACATCACAAAATCCCCTGATGTTAATCGGGTCTTGATTCGCTTGACGCTGCTG,9.85 z-score,10.8 z-score,12.8 z-score,5.11 z-score,9.67 z-score,8 z-score,8.07 z-score
CCGATTAACATCACAAGTTCCCCTGATGTTAATCGGGTCTTGATTCGCTTGACGCTGCTG,7.44 z-score,7.71 z-score,8.61 z-score,7.27 z-score,6.56 z-score,6.21 z-score,5.93 z-score
CCGATTAACATCAGGGGGAATACTGATGTTAATCGGGTCTTGATTCGCTTGACGCTGCTG,8.15 z-score,8.32 z-score,8.65 z-score,9.18 z-score,7.69 z-score,6.87 z-score,6.83 z-score
CCGATTAACATCATAATTCCCCATGATGTTAATCGGGTCTTGATTCGCTTGACGCTGCTG,6.71 z-score,8.63 z-score,8.94 z-score,6.68 z-score,4.84 z-score,5.33 z-score,6.35 z-score
CCGATTAACATCAAACATCCCCTTGATGTTAATCGGGTCTTGATTCGCTTGACGCTGCTG,6.4 z-score,7.13 z-score,7.29 z-score,2.37 z-score,6.75 z-score,6.17 z-score,5.4 z-score
CCGATTAACATCAGTATTTCCCATGATGTTAATCGGGTCTTGATTCGCTTGACGCTGCTG,3.01 z-score,3.64 z-score,3.53 z-score,3.66 z-score,5.01 z-score,3.73 z-score,2.64 z-score
CCGATTAACATCAAATATTCCCCTGATGTTAATCGGGTCTTGATTCGCTTGACGCTGCTG,8.25 z-score,10.7 z-score,11 z-score,10.1 z-score,7.22 z-score,8.12 z-score,6.65 z-score
CCGATTAACATCAGGGGAATAAATGATGTTAATCGGGTCTTGATTCGCTTGACGCTGCTG,6.25 z-score,7.82 z-score,8.47 z-score,8.22 z-score,5.48 z-score,5.94 z-score,5.62 z-score
CCGATTAACATCAGCACTCCCCCTGATGTTAATCGGGTCTTGATTCGCTTGACGCTGCTG,5.42 z-score,4.35 z-score,4.91 z-score,3.89 z-score,2.23 z-score,3.99 z-score,5.21 z-score
CCGATTAACATCAATGTTCCCCCTGATGTTAATCGGGTCTTGATTCGCTTGACGCTGCTG,6.95 z-score,6.49 z-score,7.58 z-score,11 z-score,5.32 z-score,6.17 z-score,5.74 z-score
CCGATTAACATCAAAACTCCCCTTGATGTTAATCGGGTCTTGATTCGCTTGACGCTGCTG,8.31 z-score,7.73 z-score,8.37 z-score,4.59 z-score,7.49 z-score,7.22 z-score,6.44 z-score
CCGATTAACATCAAAAAACCCCTTGATGTTAATCGGGTCTTGATTCGCTTGACGCTGCTG,8.1 z-score,8.78 z-score,7.86 z-score,2.05 z-score,8.96 z-score,8 z-score,7.64 z-score
CCGATTAACATCACGGGTTCCCCTGATGTTAATCGGGTCTTGATTCGCTTGACGCTGCTG,7.55 z-score,5.61 z-score,6.62 z-score,5.5 z-score,7.65 z-score,4.79 z-score,4.64 z-score
CCGATTAACATCAGGGGATTGGATGATGTTAATCGGGTCTTGATTCGCTTGACGCTGCTG,4.77 z-score,4.99 z-score,6.52 z-score,2.06 z-score,2.73 z-score,3.69 z-score,4.98 z-score
CCGATTAACATCAAGGGGAAATCTGATGTTAATCGGGTCTTGATTCGCTTGACGCTGCTG,8.38 z-score,9.53 z-score,12.2 z-score,7.59 z-score,6.04 z-score,6.89 z-score,7.08 z-score
CCGATTAACATCAAAGTCCCCCTTGATGTTAATCGGGTCTTGATTCGCTTGACGCTGCTG,7 z-score,6.84 z-score,6.92 z-score,4.36 z-score,8.18 z-score,6.66 z-score,6.67 z-score
CCGATTAACATCAGTACTCCCCATGATGTTAATCGGGTCTTGATTCGCTTGACGCTGCTG,3.64 z-score,2.81 z-score,2.45 z-score,2.88 z-score,4.81 z-score,2.35 z-score,2.2 z-score
CCGATTAACATCAGCAACCCCCCTGATGTTAATCGGGTCTTGATTCGCTTGACGCTGCTG,5.04 z-score,3.58 z-score,3.86 z-score,2.82 z-score,6.14 z-score,4.16 z-score,4.83 z-score
CCGATTAACATCAATATTTCCCCTGATGTTAATCGGGTCTTGATTCGCTTGACGCTGCTG,8.09 z-score,10.1 z-score,13.2 z-score,10.7 z-score,5.87 z-score,6.9 z-score,7.24 z-score
